Active and inactive are the calls of the source. The rule behind the calls is not given here.
Potency is the fitted concentration of half-maximal effect.

For this assay, the system named is HIV-1 nucleocapsid protein NCp7 (binding to TG oligonucleotide). Description: HIV Nucleocapsid (AID 346).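 Note: potency is for inhibitors that block NC binding and lower polarization.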 The settings on record: HIV-1 NC / fluorescein-TGTGTGTG probe, fluorescence polarization. In short, it runs like this:
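NCp7 100 nM + fluorescein TG4xF 10 nM; Hepes pH 7.5/250mM NaCl/1uM ZnCl2/0.004% PEG 20000; 1 hr RT; FP, 45 s exposure; oligo-only wells as negative control.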
Background: Polarisation of emitted light reports the rotation of a fluorescent probe.
On to `O=C(Nc1ccccc1)N1CC[C@@]2(CCCN(C(=O)c3cccc(F)c3)C2)C1`, for which the Potency is > 20 µM (inactive).

As for `CN(C)C(=O)c1ccc(-c2ccc3ncnc(N4CCC(C(=O)O)CC4)c3c2)cc1`, the Potency is > 20 µM (inactive).

On to `COc1cccc(Nc2ncc3nc(-c4ccccc4)c(=O)n(C4CC4)c3n2)c1`, for which the Potency is > 20 µM (inactive).

Consider `COc1ncc2nc(-c3cc(F)cc(F)c3)c(=O)n(Cc3cccs3)c2n1`, for which the Potency was > 20 µM (inactive).

As to `COc1ccc(NC(=O)N2CC[C@@]3(CCCN(S(C)(=O)=O)C3)C2)cc1`, the Potency is > 20 µM (inactive).

With `CC(=O)N1CCC[C@@]2(CCN(c3ccccc3)C2)C1`, the Potency was > 20 µM (inactive).

As for `COc1cccc(Nc2ncc3nc(C)c(=O)n(CCC#N)c3n2)c1`, the Potency was > 20 µM (inactive).

On to `O=C(Nc1ccccc1)N1CC[C@@]2(CCCN(C(=O)c3ccco3)C2)C1`, for which the Potency is > 20 µM (inactive).

Turning to `CN(C)C(=O)c1ccc(-c2nc(Nc3ccccc3)c3ccccc3n2)cc1`, the Potency was > 20 µM (inactive).

Regarding `O=C(Nc1ccccc1)N1CC[C@@]2(CCCN(C(=O)c3ccncc3)C2)C1`, the Potency is > 20 µM (inactive).

Consider `CS(=O)(=O)N1CCC2(CCCN(C(=O)Nc3cccc(C#N)c3)C2)CC1`, for which the Potency was > 20 µM (inactive).

Regarding `CCNc1ncc2nc(CCc3ccccc3)c(=O)n(CCC#N)c2n1`, the Potency was > 20 µM (inactive).

With `N#Cc1cccc(-c2nc3cnc(Oc4cccc(Cl)c4)nc3n(C3CC3)c2=O)c1`, the Potency was > 20 µM (inactive).

As for `CN1CCN(c2ncc3nc(-c4ccccc4)c(=O)n(C4CC4)c3n2)CC1`, the Potency is > 20 µM (inactive).

With `COc1ccc(CNc2nc(-c3ccc4c(c3)OCO4)nc3ccccc23)c(OC)c1`, the Potency was > 20 µM (inactive).

Regarding `COc1ccc2[nH]cc(CCNc3ccnc(-c4ccccc4C)n3)c2c1`, the Potency is > 20 µM (inactive).

With `COc1ccc(C(=O)N2CCC3(CCCN(Cc4ccc(C#N)cc4)C3)CC2)cc1`, the Potency is > 20 µM (inactive).

Take `Cc1ccccc1-c1nccc(Nc2ccc(F)cc2)n1`: the Potency was > 20 µM (inactive).

With `CS(=O)(=O)Nc1cccc(-c2nccc(-n3ccnc3)n2)c1`, the Potency is > 20 µM (inactive).

In the case of `COc1ccc2[nH]cc(CCNc3ncncc3-c3ccccc3CN(C)C)c2c1`, the Potency was > 20 µM (inactive).

Consider `COc1ccc2[nH]cc(CCNc3ncnc4ccc(-c5ccc(C(=O)N(C)C)cc5)cc34)c2c1`, for which the Potency is > 20 µM (inactive).

For the molecule `COCC(=O)N1CCC2(CC1)CN(C(=O)Nc1cccc(C#N)c1)C2`, the Potency is > 20 µM (inactive).

Regarding `O=C(c1ccncc1)N1CCC2(CCCN(C(c3ccccc3)c3ccccc3)C2)CC1`, the Potency is > 20 µM (inactive).

As for `c1cncc(CNc2nc(-c3ccoc3)nc3ccccc23)c1`, the Potency was > 20 µM (inactive).

Consider `Cn1cccc1C(=O)N1CCC2(CCN(C(=O)Nc3cccc(C#N)c3)CC2)CC1`, for which the Potency was > 20 µM (inactive).

The values above are taken from PubChem BioAssay (NCATS).
